The results in this text go back to PubChem BioAssay (Tox21).

A short description of assay [1]: qHTS assay to identify small molecule agonists of the hypoxia (HIF-1) signaling pathway - cell viability counter screen (AID 1224844; calls by dose curve; also: nearly all actives have a fitted effect of over 50% in size). The essentials:
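Tox21 10K compounds were added to HRE-bla ME-180 cells (0.5% dialyzed FBS) and incubated 17 hrs at 37C; ATP-based CellTiter-Glo luminescence then reported cell viability in the same wells.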
For orientation: qHTS replaces the single test concentration by a dilution series.

A short description of assay [2]: qHTS assay to identify small molecule agonists of H2AX (AID 1224845; active = well fitted activation curve with a large enough effect in the signal ratio in the repeat runs, not every such curve was filed as active; the % refers to the signal ratio). The essentials:
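Wild-type CHO-K1 cells plated overnight, then exposed 3 hr at 37C to compounds at 15 concentrations (0.76% DMSO). Lysed, then HTRF anti-pH2AX(S139)-cryptate/anti-H2AX-d2 detection after 24 hr at room temperature; emissions 665 and 620 nm.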

Assay [3] can be described thus: qHTS assay to identify small molecule agonists of the hypoxia (HIF-1) signaling pathway (AID 1224846; active = well fitted activation curve with a large enough effect in the signal ratio in the repeat runs, not every such curve was filed as active; the % refers to the signal ratio). In outline:
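Steps: seed ME-180 HRE-bla cells (2,000/well, 0.5% dialyzed FBS); incubate 5 hrs at 37C; pin-transfer compounds or DMSO; incubate 17 hrs; add LiveBLAzer B/G substrate CCF4-AM; measure reporter activation by FRET.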

Assay [4] in a line: qHTS assay to identify small molecule agonists of H2AX - cell viability counter screen (AID 1224847; calls by dose curve; also: top concentration of the series differs between compounds; nearly all actives have a fitted effect of over 30% in size). The essentials:
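Cytotoxicity counter screen in wild-type CHO-K1 cells: a 3 hr compound treatment at 37C across 15 concentrations, followed by CellTiter-Glo luminescence to gauge viable cells.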

A short description of assay [5]: qHTS RealTime-Glo MT Cell Viability Assay in HepG2 cells - 24 hour (AID 1224867). Also: nearly all actives have a fitted effect of over 50% in size. The essentials: (§1)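 HepG2 cells were seeded at 600 cells/well together with NanoLuc luciferase and a cell-permeant prosubstrate, preincubated 5 h at 37 C/5% CO2, then pin-dosed with compounds in DMSO. Nonlytic luminescence from viable cells was read at each time point.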
A short description of assay [6]: qHTS RealTime-Glo MT Cell Viability Assay in HEK293 cells - 32 hour (AID 1224868). Also: top concentration of the series differs between compounds; nearly all actives have a fitted effect of over 50% in size. In outline:
(§2)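 HEK293 cells were seeded at 600 cells/well together with NanoLuc luciferase and cell-permeant prosubstrate, preincubated 5 h at 37 C/5% CO2, then given compound in DMSO by pintool. Luminescence from viable-cell prosubstrate reduction was read repeatedly over 40 h.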

The nature of assay [7]: A CellTox Green Cytotoxicity Assay to monitor cytotoxicity in HEK293 cells - 0 hour (AID 1224869). Also: nearly all actives have a fitted effect of over 50% in size. In outline: (§3)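 Cytotoxicity was tracked continuously in HEK293 cells by a DNA-binding dye excluded from viable cells. Compounds were transferred in DMSO 5 h after seeding; fluorescence was recorded at intervals up to 40 h.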
Assay [8] can be described thus: qHTS RealTime-Glo MT Cell Viability Assay in HepG2 cells - 40 hour (AID 1224870). Also: nearly all actives have a fitted effect of over 50% in size. In outline:
(§4)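 HepG2 cells mixed with RealTime-Glo MT reagents (NanoLuc plus cell-permeant prosubstrate) were seeded at 600 cells/well, incubated 5 h at 37 C/5% CO2, then pinned with compounds in DMSO; nonlytic luminescence tracked viability during 40 h treatment.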

The nature of assay [9]: A CellTox Green Cytotoxicity Assay to monitor cytotoxicity in HEK293 cells - 40 hour (AID 1224871). Also: nearly all actives have a fitted effect of over 45% in size. Also: potency is read from the fitted curve at half-maximal effect. In outline: as §3
Assay [10] is described as follows: qHTS RealTime-Glo MT Cell Viability Assay in HEK293 cells - 16 hour (AID 1224872). The essentials:
as §2

Assay [11] can be described thus: qHTS RealTime-Glo MT Cell Viability Assay in HepG2 cells - 8 hour (AID 1224873). Also: nearly all actives have a fitted effect of over 55% in size. The essentials: as §4
The nature of assay [12]: qHTS RealTime-Glo MT Cell Viability Assay in HEK293 cells - 40 hour (AID 1224874). Also: nearly all actives have a fitted effect of over 50% in size. As to conditions: RealTime-Glo luminescence; max response: stronger effect = lower value. The essentials: (§5)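 Nonlytic bioluminescent viability monitoring. HEK293 at 600 cells/well with reagent; 5 h settle; compound transfer by pintool; plates held at 37 C and read at set time points.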
The nature of assay [13]: A CellTox Green Cytotoxicity Assay to monitor cytotoxicity in HEK293 cells - 24 hour (AID 1224875). Also: nearly all actives have a fitted effect of over 45% in size. In outline: as §3
Assay [14] can be described thus: A CellTox Green Cytotoxicity Assay to monitor cytotoxicity in HepG2 cells - 16 hour (AID 1224876). Also: nearly all actives have a fitted effect of over 45% in size. The essentials: (§6)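 Real-time, homogeneous cytotoxicity readout: dead-cell DNA staining by CellTox Green in HepG2 monolayers, fluorescence measured at timed intervals up to 40 h of continuous compound exposure.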
Assay [15] can be described thus: qHTS RealTime-Glo MT Cell Viability Assay in HepG2 cells - 32 hour (AID 1224877). Also: nearly all actives have a fitted effect of over 55% in size. In outline: as §1
The nature of assay [16]: A CellTox Green Cytotoxicity Assay to monitor cytotoxicity in HepG2 cells - 24 hour (AID 1224878). Also: nearly all actives have a fitted effect of over 45% in size. The essentials: as §6
The nature of assay [17]: A CellTox Green Cytotoxicity Assay to monitor cytotoxicity in HepG2 cells - 40 hour (AID 1224879). Also: nearly all actives have a fitted effect of over 40% in size. In outline:
as §6

Assay [18] is described as follows: qHTS RealTime-Glo MT Cell Viability Assay in HEK293 cells - 0 hour (AID 1224880). In outline: as §5
Assay [19] is described as follows: qHTS assay to identify small molecule antagonists of the estrogen related receptor (ERR) signaling pathway from Tox21 library (AID 1224848). Also: nearly all actives have a fitted effect of over 50% in size. The essentials:
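Screening used an ERR reporter line supplied by NTP, exposed for 18 h at 37 C to library compounds delivered in DMSO. Signal was luciferase luminescence developed with ONE-Glo at room temperature for 30 min.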

Assay [20] can be described thus: qHTS assay to identify small molecule agonists of the estrogen related receptor (ERR) signaling pathway from Tox21 library (AID 1224849; calls by dose curve; also: nearly all actives have a fitted effect of over 15% in size). The following applies: ERR reporter cell line, ONE-Glo luciferase, 18 h. The essentials: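 Agonist signal is luciferase luminescence from an ERR reporter cell line treated 18 h at 37 C with DMSO-dissolved compounds, read 30 min after ONE-Glo addition at room temperature.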

Several values for one entry are separate records, joined by “and”; a condition that tells them apart may be missing. Identical values can stand only once. Results filed as inconclusive are left out. Some compounds were tested as several samples or in several runs, with calls that do not always agree. Activity calls are given as the source filed them. Unless noted, calls follow the shape of the dose curve; as a rule, active = well fitted curve in the direction sought with a large enough effect in the repeat runs; inconclusive = weak or mixed curves; inactive = no such curve, though single readings can be large; an effect the other way counts as inactive or inconclusive.
% is scaled to controls: 0 for no effect and ±100 for the full control effect.

For `CC(=O)OC[C@H]1O[C@@](COC(C)=O)(O[C@H]2O[C@H](COC(C)=O)[C@@H](OC(C)=O)[C@H](OC(C)=O)[C@H]2OC(C)=O)[C@@H](OC(C)=O)[C@@H]1OC(C)=O`, the Potency entry in [1], in assay [2], in [4], in [5], in assay [6] and in assay [7] was “inactive” each time. In addition, the Potency result in [8], in assay [9], in [10], in assay [11], in assay [13] and in assay [14] was “inactive” each time. In addition, the Potency entry in [15], in assay [16], in assay [17] and in assay [18] was “inactive” each time. Also, the compound was called inactive in assay [3]. Further, in [12], the max response is -0.774% (inactive) and 5.83% (inactive).
For the compound `COc1ccc([C@@H]2CC(=O)c3c(O)cc(O[C@@H]4O[C@H](CO[C@@H]5O[C@@H](C)[C@H](O)[C@@H](O)[C@H]5O)[C@@H](O)[C@H](O)[C@H]4O)cc3O2)cc1OC`, the Potency result in [1], in assay [2], in [4], in [5], in assay [6] and in assay [7] was “inactive” each time. Also, the Potency result in assay [8], in assay [9], in [10], in assay [11], in assay [13] and in assay [14] was “inactive” in each case. The Potency result in [15], in assay [16], in assay [17] and in [18] was “inactive” each time. Moreover, in assay [3], the call was inactive. In addition, the max response in assay [12] was 14.9% (inactive) and 7.9% (inactive).
For the compound `OCCOCCOCCOCCOCCO`, the Potency result in assay [1], in [2], in assay [4], in [19], in assay [5] and in assay [6] was “inactive” each time. In addition, the Potency result in assay [7], in [8], in assay [9], in assay [10], in assay [11] and in [13] was “inactive” throughout. Further, the Potency result in assay [14], in [15], in assay [16], in [17] and in [18] was “inactive” each time. For the same compound, the call in [3] was inactive. Moreover, the activity change, positive = activation in assay [20] (at 92.4 µM (top of the series)) is 2.04% (inactive) and 4.48% (inactive). Also, in assay [12], the max response is 2.45% (inactive) and 0.674% (inactive).
As for `CC1(C)[C@@H](O[C@H]2O[C@H](C(=O)O)[C@@H](O)[C@H](O)[C@H]2O[C@@H]2O[C@H](C(=O)O)[C@@H](O)[C@H](O)[C@H]2O)CC[C@]2(C)[C@H]3C(=O)C=C4[C@@H]5C[C@@](C)(C(=O)O)CC[C@]5(C)CC[C@@]4(C)[C@]3(C)CC[C@@H]12`, the Potency result in [1], in [2], in assay [4], in assay [19], in assay [5] and in assay [6] was “inactive” each time. In addition, the Potency result in assay [7], in [8], in assay [9], in assay [10], in assay [11] and in assay [13] was “inactive” each time. For the same compound, the Potency entry in assay [14], in assay [15], in assay [16] and in [17] was “inactive” each time. The compound was classed as inactive in [3]. In addition, in [20] (at 42.5 µM (top of the series)), the activity change, positive = activation was 2.2% (inactive) and 1.06% (inactive). Further, in assay [12], the max response was -4.4% (inactive) and 0.425% (inactive).
In the case of `CC(C)(C)NC[C@H](O)COc1nsnc1N1CCOCC1`, the Potency result in [1], in [2], in assay [4], in assay [5], in assay [6] and in [7] was “inactive” throughout. Further, the Potency result in assay [8], in [10], in [11], in [13], in assay [14] and in [15] was “inactive” each time. Moreover, the Potency result in assay [17] and in [18] was “inactive” throughout. In addition, the Potency entry in [9] was “inactive and 3.38 µM (active)”. Besides, the max response in assay [12] is -0.31% (inactive) and -1.2% (inactive).
For `CCn1cc(C(=O)O)c(=O)c2cc3c(cc21)OCO3`, the Potency entry in assay [1], in [2], in assay [4], in [5], in [6] and in assay [7] was “inactive” throughout. Also, the Potency entry in assay [8], in [9], in assay [10], in [11], in assay [13] and in assay [14] was “inactive” in each case. Also, the Potency result in assay [15], in assay [16], in [17] and in [18] was “inactive” in each case. Further, in assay [12], the max response is 10.2% (inactive) and 3.68% (inactive).
